Compound activity from PubChem BioAssay.
The list is not random: actives were taken first. Their share in the collection is about 7%.
rCAG RNA binder: binders of r(CAG) RNA repeats, primary screen, biochemical, fluorescence | r(CAG) RNA repeat, TO-PRO-1 dye displacement fluorescence | inhibition, % at 3 µM | 370,000 compounds, 1.3% hits;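 active = inhibition above the plate cutoff, the mean of all test compounds on that plate plus 3 SD, cut at about 35% in these data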;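 also: higher means more dye released from RNA so lower well fluorescence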
ADAM17 inh: ADAM17 inhibitors, primary screen, biochemical, QFRET. Disintegrin and metalloproteinase domain-containing protein 17 (Homo sapiens), P78536. recombinant ADAM17, EDANS/DABCYL FRET peptide cleavage. inhibition, % at 6.95 µM. 370,000 compounds, 0.83% hits;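 active = inhibition above the mean of compounds lying between control limits plus 3 SD, set per campaign, cut at about 8.5% in these data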
GRIN3A LBD mod: binders of NR3A ligand-binding domain, primary screen, biophysical, differential scanning fluorimetry, uHTS. Tm shift relative to glycine control, % at 25 µM. Glutamate receptor ionotropic, NMDA 3A (GRIN3A) ligand-binding domain. AID 1259313, 2017. NR3A LBD differential scanning fluorimetry, Tm shift; 0% = protein alone, 100% = glycine-bound protein. 340,000 compounds, 2.5% hits;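 active = melting temperature shift of at least 10% of the positive control shift, at one fixed dose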
ADAM10 inh: human ADAM10 inhibitors, primary screen, biochemical, QFRET, HTS. Disintegrin and metalloproteinase domain-containing protein 10 (Homo sapiens), O14672. recombinant ADAM10, EDANS/DABCYL FRET peptide cleavage, 3 h. inhibition, % at 7 µM. 370,000 compounds, 0.62% hits;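 active = inhibition above a per-campaign cutoff equal to the mean of compounds falling between control-based bounds plus 3 SD, cut at about 20% in these data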
Target sequence (O14672 214-748 limits assumed): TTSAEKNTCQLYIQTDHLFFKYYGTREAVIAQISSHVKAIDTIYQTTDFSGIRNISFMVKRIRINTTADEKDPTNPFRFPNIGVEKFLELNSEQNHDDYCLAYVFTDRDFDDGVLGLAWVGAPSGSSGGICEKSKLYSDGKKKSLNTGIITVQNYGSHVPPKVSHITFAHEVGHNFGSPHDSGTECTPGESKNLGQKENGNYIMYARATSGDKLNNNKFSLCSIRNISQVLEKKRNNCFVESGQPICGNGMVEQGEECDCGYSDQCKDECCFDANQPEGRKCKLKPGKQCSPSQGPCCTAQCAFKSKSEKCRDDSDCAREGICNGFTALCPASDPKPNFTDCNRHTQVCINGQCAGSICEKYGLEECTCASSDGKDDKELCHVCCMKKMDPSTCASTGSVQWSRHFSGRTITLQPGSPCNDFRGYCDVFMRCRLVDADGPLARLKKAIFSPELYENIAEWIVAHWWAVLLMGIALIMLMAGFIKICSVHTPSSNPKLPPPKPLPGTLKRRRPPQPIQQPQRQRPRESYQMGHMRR
proKLK7 act: proKLK7 zymogen activators, primary screen, biochemical, fluorescence intensity; Kallikrein-7 (Homo sapiens), P49862; purified proKLK7, EDANS-DABCYL substrate fluorescence; 100% is mature enzyme control, 0% vehicle; activation, % at 7 µM; 370,000 compounds, 0.9% hits; AID 652039, 2013;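 active = activation above the mean of all tested compounds plus 3 SD, computed per campaign excluding outliers beyond control limits, cut at about 13% in these data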
AHR activator: AHR activators, primary screen, cell-based, luminescence, luciferase reporter, human | 320,000 compounds, 2.5% hits | activation, % at 5 µM | Aryl hydrocarbon receptor (Homo sapiens), P35869 | AHR-responsive luciferase reporter cells; in the data active = activation above about 47%
Large screens that a line does not name were inactive.

Cc1ccc(C2=CC(c3ccccc3)n3ncnc3N2)cc1 (stereo not drawn)	proKLK7 act 53
COC(=O)[C@]12C[C@H](CC(=O)N3CCCC3)C(=O)N(Cc3ccc4c(c3)OCO4)C1=C[C@H](C(C)C)O[C@@H]2C1CC1	none (no result: GRIN3A LBD mod, AHR activator)
COc1ccc(C(=O)Nc2nnc(SCC(=O)Nc3ccc(NC(C)=O)cc3)s2)c(OC)c1	GRIN3A LBD mod 20
CCOC(=O)[C@]12CCCC=C1N(Cc1ccc(OC)cc1)C(=O)[C@@H]2CC(=O)NCC12CC3CC(CC(C3)C1)C2	none (no result: GRIN3A LBD mod, AHR activator)
COc1cccc(C2CC=C(C(=O)O)CN2S(=O)(=O)c2ccc(C)cc2)c1 (stereo not drawn)	none (no result: GRIN3A LBD mod, AHR activator)
CC(OC(=O)C1CCN(c2ccc(C(F)(F)F)cn2)CC1)C(=O)Nc1ccc(S(N)(=O)=O)cc1 (stereo not drawn)	none
Cc1nn2c3ccccc3nc2c2ccccc12	AHR activator 59
Cc1ccc2nc(/C(C#N)=C/c3ccccc3C(=O)O)[nH]c2c1	none
O=C(Nc1nccs1)c1cc(Cl)nc2ccccc12	AHR activator 68
O=C(Cn1nnc(-c2ccncc2)n1)Nc1ccc(Cl)cc1	none (no result: GRIN3A LBD mod, AHR activator)
Cc1ccc(NC(=O)c2ccc(S(=O)(=O)NCc3cccnc3)cc2)cc1C	none
NC(=O)c1ncn([C@@H]2O[C@H](CNCc3cnc(N4CCOCC4)nc3)[C@@H](O)[C@H]2O)n1	GRIN3A LBD mod 12.7 (no result: AHR activator)
COc1ccc(Nc2nc(-c3ccc(OC)cc3)c(CCC(=O)O)s2)cc1	none
CC1(C)CC(C(CC(=O)O)c2ccccc2)CCO1 (stereo not drawn)	none
O=C(COc1ccc2c3c(c(=O)oc2c1)CCCC3)NC(Cc1ccc(Cl)cc1)C(=O)O (stereo not drawn)	rCAG RNA binder 38
[O-][n+]1c(/C=C/c2ccccc2)ccc2ccccc21	GRIN3A LBD mod 19 (no result: AHR activator)
Cc1cccc(CSC(Nc2ccc(F)cc2)=C(C#N)C#N)c1	rCAG RNA binder 40
c1ccc(-c2nnsc2Sc2ccccn2)cc1	GRIN3A LBD mod 14
COc1ccc(-n2cc3c(-c4cccc(Br)c4)nnc(C)c3n2)cc1	AHR activator 61
COC(=O)C[C@@H]1CC[C@H]2[C@H](COc3ccc(NC(=O)Nc4ccc(Cl)cc4)cc3C(=O)N2C)O1	none (no result: GRIN3A LBD mod, AHR activator)
COCc1[nH]nc2c1C(c1ccc3c(c1)OCO3)N(Cc1ccccc1)C2=O (stereo not drawn)	none (no result: GRIN3A LBD mod, AHR activator)
O=C(CN1CCCC1)Nc1c2c(nc3ccccc13)N(Cc1ccccc1)CC2	AHR activator 71
Cc1cccc(C)c1NC(=O)CN(C)C(=O)c1ccc(NS(=O)(=O)c2ccc3[nH]c(=O)[nH]c3c2)cc1	GRIN3A LBD mod 13
COCCNc1nc(Nc2ccc(Cl)cc2F)c2sccc2n1	none (no result: GRIN3A LBD mod, AHR activator)
CCn1c(SCC(=O)c2ccc3c(c2)OCCO3)nnc1-c1ccco1	none
O=C(CSc1nnc(NC(=O)c2ccco2)s1)Nc1ccccc1	none
FC(F)(F)COc1nc(OCC(F)(F)F)nc(N2CCN(c3ccccc3)CC2)n1	GRIN3A LBD mod 12.0
O=C(C(=O)N1CCN(S(=O)(=O)c2cccc(C(F)(F)F)c2)CC1)c1cccc(C(F)(F)F)c1	none (no result: GRIN3A LBD mod, AHR activator)
O=C(COC(=O)CNS(=O)(=O)c1ccc(Br)cc1Cl)NC1CCCC1	GRIN3A LBD mod 18.1
CCN(CC)S(=O)(=O)c1ccc(NC(=O)c2cccs2)cc1	none
O=C(CSc1nnc(-c2ccccc2)n1-c1ccc(Cl)cc1)Nc1cccc2ccccc12	none (no result: GRIN3A LBD mod, AHR activator)
O=C(O)c1cc(N/N=C/c2c[nH]c3ccccc23)ccc1Cl	GRIN3A LBD mod 21.7, AHR activator 58.1
O=C(NCc1ccccc1)[C@@H]1CCCN1C(=O)[C@H]1CCCN1C(=O)c1ccc(F)cc1F	none (no result: GRIN3A LBD mod, AHR activator)
N#CC(C(=O)Nc1ccccc1)=C1Nc2ccccc2N1	AHR activator 77.9
C(=N\Nc1nc2ccccc2[nH]1)/c1cccs1	AHR activator 74
COc1cc(C)ccc1OCCOc1c(C)cc(Cl)cc1Cl	GRIN3A LBD mod 10
O=C1CC(c2ccccc2)=Nc2ccccc2N1	AHR activator 75
COCCn1c(SCC(=O)Nc2cccnc2Cl)nc2cc(Cl)ccc2c1=O	none
N#C/C(=C\Nc1ccc2cn[nH]c2c1)c1nc(-c2ccc(Cl)cc2)cs1	AHR activator 52
COc1ccc2nc(N/C(N)=N/C(=S)Nc3cccc(C)c3)nc(C)c2c1	none
COc1ccc([N+](=O)[O-])cc1C(=O)Nc1ccc(Cc2ccncc2)cc1	AHR activator 72
CCOC(=O)N[C@H](C(=O)N1CCC[C@H]1C(=O)NCCc1ccccc1Cl)C1CCCCC1	none (no result: GRIN3A LBD mod, AHR activator)
O=C(N/N=C/c1ccco1)c1ccc(NC(=O)c2ccccc2Cl)cc1	none
Cc1cc(NC(=O)c2ccc(Cl)cc2)cc(C)c1OCC(=O)N1CCOCC1	GRIN3A LBD mod 13
Fc1ccc(-c2ccnc3nc(N4CCOCC4)nn23)cc1	proKLK7 act 22
CCCS(=O)(=O)NC(=O)C1(C)CCN(C(=O)c2cccc(OC(F)(F)F)c2)C1 (stereo not drawn)	none (no result: GRIN3A LBD mod, AHR activator)
CSc1nnc(-c2cc3c(s2)-c2ccccc2CC3)o1	AHR activator 66
CCOC(=O)c1c(C)[nH]c(=S)c(C#N)c1-c1ccc(Cl)cc1	none
O=C(Cc1ccc(Cl)cc1)SCc1ccccc1	none
Cc1ccc(NC(=O)C2=C(O)CCn3c2nc2ccccc23)cc1	AHR activator 57
COc1ccc(/C=C/C(=O)Nc2ccccc2)cc1OC	none
Cc1ccc(N/N=C(\Cc2nc3ccccc3[nH]2)c2ccccc2)cc1	none (no result: rCAG RNA binder, ADAM17 inh, ADAM10 inh, proKLK7 act)
Cc1ccc(-c2nnc(-c3cccc(NC(=O)c4cccs4)c3)o2)cc1	GRIN3A LBD mod 20
